# Laboratory results reported in PubChem BioAssay.
# Values joined by “and” are separate entries in the source; they are usually repeats but may differ in a detail not shown here. Identical values can stand only once. Results filed as inconclusive are left out. Active and inactive are the calls of the source.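 The calls were made as follows, unless noted: active = normalized viability below 100% at a tested concentration; inactive = the rest.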
# Assays:
# [1] = viability loss in pontine glioma line – cell-based, SU-DIPG-XIII, MIPE4.0, CellTiter-Glo, qHTS, dose response (AID 1347061; cut-off not given, nearly all actives have AC50 up to about 37 µM;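 also: cells exposed to compound for 48 hours before readout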); conditions: CellTiter-Glo ATP luminescence
# [2] = growth inhibition of DIPG cells – cell-based, MIPE4.0 library, CellTiter-Glo luminescence, qHTS (AID 1347066; cut-off not given, nearly all actives have AC50 up to about 30 µM;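 also: cells exposed to compound for 48 hours before readout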); conditions: SU-DIPG-VI viability, CellTiter-Glo ATP luminescence
# [3] = growth inhibition of DIPG cells – cell-based, MIPE5.0 library, qHTS (AID 1347068; cut-off not given, nearly all actives have IC50 up to about 30 µM); conditions: SU-DIPG-XXV viability
# [4] = viability loss with induced miR-34 in A549 – imaging, A549 dox-inducible miR-34, nuclei and caspase counts, primary screen (AID 1347080;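 active = compounds whose cell count with miR-34 switched on is under 0.7 times the count with it off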); conditions: A549 miR-34 inducible, Hoechst nuclei count, 48 h
# [5] = compounds altering HSF1 focus formation in cells – imaging, Selleck Cancer Library (AID 1347162; in the data active = plate-normalised HSF1 focus index below about 0.46); conditions: human cells, HSF1 nuclear foci imaging, at 10 µM; SSMD: measured here: HSF1 foci SSMD mean; cell count: measured here: cell number; plate-normalised HSF1 focus index: stronger effect = lower value
# [6] = MELAS cybrid and Rieske KO viability enhancers – cell-based, MELAS cybrids, Rieske KO mouse fibroblasts, CellTiter-Glo, primary screen (AID 1508586;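 active = mean z-score across replicates of 1.96 or higher in either the MELAS or the Rieske mutant cell line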;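 also: z relative to plate mean and SD of compound and empty wells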); conditions: low glucose
# [7] = drug combination growth inhibition, ovarian cancer – cell-based, oncology-focused library, rucaparib conditional, profiling panel (AID 1508598); conditions: patient-derived ovarian cancer cells, CellTiter-Glo viability, 144 h, stronger effect = lower value
# [8] = growth inhibition, single agent or in combination, cell-based, chromothripsis tumors, cisplatin or BGB combos (AID 1671449; in the data active = inhibition above about 80%;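 also: cells exposed for 96 hours; 0% = vehicle DMSO and 100% = killing by high DMSO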); conditions: LFS_MB_P medulloblastoma cells
# [9] = growth inhibition, single agent and combos, cell-based, chromothripsis tumors, cisplatin or BGB combos (AID 1671450; in the data active = inhibition above about 80%;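 also: cells exposed to compound for four days; 0% = vehicle DMSO and 100% = cell killing by high DMSO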); conditions: HDN33 neuroblastoma cells, stronger effect = higher value
# [10] = growth inhibition, single agents and combos, ICB984, cell-based, cisplatin or BGB combos, synergistic combos for chromothripsis tumors (AID 1671451; call rule not given here;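 also: cells exposed for 96 hours before readout; 0% = vehicle DMSO and 100% = killing by high DMSO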); conditions: ICB984 medulloblastoma cells, drug combinations, stronger effect = higher value
# [11] = growth inhibition, single agents and combos, HTB85, cell-based, BGB or cisplatin IC20 combos, synergistic combos for chromothripsis tumors (AID 1671453; in the data active = inhibition above about 80%;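 also: cells exposed for 96 hours before readout; 0% = vehicle DMSO and 100% = high DMSO killing control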); conditions: HTB85 osteosarcoma cells, drug combinations, stronger effect = higher value
# [12] = growth inhibition, MDA-MB-436, cell-based, BGB or cisplatin combos, synergistic combos for chromothripsis tumors (AID 1671458; call rule not given here;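 also: cells exposed for 96 hours; 0% = vehicle DMSO and 100% = killing by high DMSO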); conditions: MDA-MB-436 breast carcinoma growth inhibition, drug combinations, stronger effect = higher value
# [13] = BT084 cell growth, single and combined drugs, ICGC_MB145, cisplatin and BGB IC40 combos (AID 1671461; in the data active = inhibition above about 80%;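 also: cells exposed to drugs for 96 hours; 0% = vehicle DMSO and 100% = high DMSO full killing control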); conditions: BT084 medulloblastoma cells, drug combinations, stronger effect = higher value
# [14] = RCMB18 cell growth, single agent and combined, cisplatin and BGB IC40 combos (AID 1671462; in the data active = inhibition above about 80%;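 also: cells exposed to compound for four days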); conditions: RCMB18 medulloblastoma cells, stronger effect = higher value
# [15] = CRL1545 cell growth, single agent and combined, cisplatin and BGB IC20 combos (AID 1671464; in the data active = inhibition above about 80%;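 also: cells exposed to compound for 96 hours before readout; 0% = vehicle DMSO and 100% = high DMSO killing control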); conditions: CRL1545 osteosarcoma cells, stronger effect = higher value
# [16] = stronger effect = lower value, cell number ratio, induced over uninduced
# [17] = measured here: relative caspase fold change +Dox/-Dox
# [18] = measured here: total cells with miR-34 induction, stronger effect = lower value
# [19] = measured here: total cells without miR-34 induction
# [20] = measured here: with BGB IC20 combination, at 0.5 µM
# [21] = measured here: with cisplatin IC20 combination, at 0.5 µM
compound,measurement,setting,value
CN(C)Cc1ccc(-c2nc3cccc4c3n2CCNC4=O)cc1,AC50,[1],18.7 µM (active)
same,outcome,[2],inactive
same,outcome,[3],inactive
same,fold change,[4]; [16],0.89 (inactive)
same,fold change,[4]; [17],1.02
same,cell count,[4]; [18],6740
same,cell count,[4]; [19],7560
same,SSMD,[5],-0.246
same,cell count,[5],7430
same,plate-normalised HSF1 focus index,[5],0.994 (inactive)
same,z-score,"[6]; MELAS cybrid survival, CellTiter-Glo 48 h, stronger effect = higher value",-0.319 (inactive)
same,z-score,"[6]; Rieske KO mouse fibroblast survival, CellTiter-Glo 72 h",-0.0135
same,viability,"[7]; at 0.000305 µM, OCI-C5x cells, with rucaparib 10 µM, 100% = cells with rucaparib alone",114% (inactive)
same,viability,"[7]; at 0.000305 µM, OCI-C5x cells, without rucaparib",127% (inactive)
same,viability,"[7]; at 0.000305 µM, OCI-P5x cells, with rucaparib 20 µM, 100% = cells with rucaparib alone",98.3% (active)
same,viability,"[7]; at 0.000305 µM, OCI-P5x cells, without rucaparib",118% (inactive)
same,viability,"[7]; at 0.00122 µM, OCI-C5x cells, with rucaparib 10 µM, 100% = cells with rucaparib alone",111% (inactive)
same,viability,"[7]; at 0.00122 µM, OCI-C5x cells, without rucaparib",142% (inactive)
same,viability,"[7]; at 0.00122 µM, OCI-P5x cells, with rucaparib 20 µM, 100% = cells with rucaparib alone",98.2% (active)
same,viability,"[7]; at 0.00122 µM, OCI-P5x cells, without rucaparib",119% (inactive)
same,viability,"[7]; at 0.00488 µM, OCI-C5x cells, with rucaparib 10 µM, 100% = cells with rucaparib alone",109% (inactive)
same,viability,"[7]; at 0.00488 µM, OCI-C5x cells, without rucaparib",121% (inactive)
same,viability,"[7]; at 0.00488 µM, OCI-P5x cells, with rucaparib 20 µM, 100% = cells with rucaparib alone",102% (inactive)
same,viability,"[7]; at 0.00488 µM, OCI-P5x cells, without rucaparib",115% (inactive)
same,viability,"[7]; at 0.0195 µM, OCI-C5x cells, with rucaparib 10 µM, 100% = cells with rucaparib alone",110% (inactive)
same,viability,"[7]; at 0.0195 µM, OCI-C5x cells, without rucaparib",128% (inactive)
same,viability,"[7]; at 0.0195 µM, OCI-P5x cells, with rucaparib 20 µM, 100% = cells with rucaparib alone",97% (active)
same,viability,"[7]; at 0.0195 µM, OCI-P5x cells, without rucaparib",111% (inactive)
same,viability,"[7]; at 0.0781 µM, OCI-C5x cells, with rucaparib 10 µM, 100% = cells with rucaparib alone",112% (inactive)
same,viability,"[7]; at 0.0781 µM, OCI-C5x cells, without rucaparib",136% (inactive)
same,viability,"[7]; at 0.0781 µM, OCI-P5x cells, with rucaparib 20 µM, 100% = cells with rucaparib alone",89.9% (active)
same,viability,"[7]; at 0.0781 µM, OCI-P5x cells, without rucaparib",107% (inactive)
same,viability,"[7]; at 0.313 µM, OCI-C5x cells, with rucaparib 10 µM, 100% = cells with rucaparib alone",117% (inactive)
same,viability,"[7]; at 0.313 µM, OCI-C5x cells, without rucaparib",118% (inactive)
same,viability,"[7]; at 0.313 µM, OCI-P5x cells, with rucaparib 20 µM, 100% = cells with rucaparib alone",88.6% (active)
same,viability,"[7]; at 0.313 µM, OCI-P5x cells, without rucaparib",101% (inactive)
same,viability,"[7]; at 1.25 µM, OCI-C5x cells, with rucaparib 10 µM, 100% = cells with rucaparib alone",109% (inactive)
same,viability,"[7]; at 1.25 µM, OCI-C5x cells, without rucaparib",121% (inactive)
same,viability,"[7]; at 1.25 µM, OCI-P5x cells, with rucaparib 20 µM, 100% = cells with rucaparib alone",88.7% (active)
same,viability,"[7]; at 1.25 µM, OCI-P5x cells, without rucaparib",92.1% (active)
same,viability,"[7]; at 5 µM, OCI-C5x cells, with rucaparib 10 µM, 100% = cells with rucaparib alone",120% (inactive)
same,viability,"[7]; at 5 µM, OCI-C5x cells, without rucaparib",114% (inactive)
same,viability,"[7]; at 5 µM, OCI-P5x cells, with rucaparib 20 µM, 100% = cells with rucaparib alone",78.4% (active)
same,viability,"[7]; at 5 µM, OCI-P5x cells, without rucaparib",83.9% (active)
same,inhibition,"[8]; at 0.5 µM, stronger effect = higher value",-24.1% (inactive) and -21.5% (inactive)
same,inhibition,"[8]; measured here: combination with BGB IC20, at 0.005 µM",-9.73% and -22%
same,inhibition,"[8]; measured here: combination with BGB IC40, at 0.005 µM",64% and -31.1%
same,inhibition,"[8]; measured here: combination with BGB IC40, at 0.05 µM",-13% and -56%
same,inhibition,"[8]; measured here: combination with cisplatin, at 0.5 µM, stronger effect = higher value",-37.5% and -16.8%
same,inhibition,"[8]; measured here: combination with cisplatin, at 5 µM, stronger effect = higher value",-29.7% and -74.4%
same,inhibition,"[9]; BGB combo, at 5 µM",-26.8% and -18.6%
same,inhibition,[9]; at 0.5 µM,-1.23% (inactive) and -27.1% (inactive)
same,inhibition,"[9]; cisplatin combo, at 5 µM",6.93% and -10.3%
same,inhibition,[9]; [20],-13.1% and -21.5%
same,inhibition,[9]; [21],15.7% and -26.9%
same,inhibition,"[9]; single agent, at 5 µM",-4.63% and 68.3%
same,inhibition,"[10]; BGB IC20 combo, at 0.005 µM",-1.21% and 16.5%
same,inhibition,"[10]; BGB IC40 combo, at 0.005 µM",-19.6% and -25.1%
same,inhibition,"[10]; BGB IC40 combo, at 0.05 µM",-33.7% and -42.1%
same,inhibition,[10]; at 0.5 µM,-15.4% (inactive) and -23.9% (inactive)
same,inhibition,"[10]; cisplatin combo, at 0.05 µM",-40.7% and -47.2%
same,inhibition,"[10]; cisplatin combo, at 0.5 µM",-18.6%
same,inhibition,"[10]; cisplatin combo, at 5 µM",-4.49% and -37.9%
same,inhibition,"[10]; measured here: 5 uM single agent, at 5 µM",-23% and -7.92%
same,inhibition,[11]; at 0.5 µM,17.4% (inactive) and -2.96% (inactive)
same,inhibition,"[11]; measured here: with BGB IC20, at 0.5 µM",58.8% and -16.5%
same,inhibition,"[11]; measured here: with BGB IC20, at 5 µM",10.8% and 1.62%
same,inhibition,"[11]; measured here: with cisplatin IC20, at 0.5 µM",-2.97% and 1.8%
same,inhibition,"[11]; measured here: with cisplatin IC20, at 5 µM",2.38% and -10.9%
same,inhibition,"[11]; single agent, at 5 µM",7.8% and -6.63%
same,inhibition,[12]; at 0.5 µM,-0.12% (inactive) and 3.53% (inactive)
same,inhibition,"[12]; measured here: BGB combination, at 0.5 µM",-12.4% and -11.3%
same,inhibition,"[12]; measured here: BGB combination, at 5 µM",-14% and -5.01%
same,inhibition,"[12]; measured here: cisplatin combination, at 0.5 µM",2.29% and 7.08%
same,inhibition,"[12]; measured here: cisplatin combination, at 5 µM",-4.32% and 2.44%
same,inhibition,[13]; at 0.5 µM,-6.05% (inactive) and -22.2% (inactive)
same,inhibition,"[13]; cisplatin combination, at 0.5 µM",-18.4% and -65.7%
same,inhibition,"[13]; cisplatin combination, at 5 µM",-58.6% and -32.7%
same,inhibition,"[13]; measured here: BGB IC40 combination 0.05 uM, at 0.05 µM",-19.6% and 43.4%
same,inhibition,"[13]; single agent, at 5 µM",-6.92% and -7.26%
same,inhibition,[14]; at 0.5 µM,-9.62% (inactive) and -41.4% (inactive)
same,inhibition,"[14]; cisplatin combo, at 5 µM",-40.6% and -33.3%
same,inhibition,"[14]; measured here: BGB IC40 combination, at 0.05 µM",-1.87% and -3.35%
same,inhibition,"[14]; measured here: combination with cisplatin, at 0.5 µM",-15.6% and -104%
same,inhibition,"[14]; single agent, at 5 µM",-19.5% and -24.5%
same,inhibition,[15]; at 0.5 µM,4.03% (inactive) and 11.8% (inactive)
same,inhibition,[15]; [20],-8.48% and 3.96%
same,inhibition,[15]; [21],8.84% and 14.3%
same,inhibition,"[15]; single agent, at 0.05 µM",17.2% and 13.3%
same,inhibition,"[15]; single agent, at 5 µM",-17.9% and -17.8%
COC(=O)C1=CO[C@@H](O)[C@@H]2C(CO)=CC[C@H]12,outcome,[1],inactive
same,fold change,[4]; [16],1 (inactive)
same,fold change,[4]; [17],0.878
same,cell count,[4]; [18],10100
same,cell count,[4]; [19],10100
